# Data: PubChem BioAssay (EPA / NIEHS)
# Results filed as inconclusive are left out. Activity calls are given as the source filed them. Rule for the calls: active = hit-call score of the fitted dose curve at least 0.9, where 1 is the maximum; inconclusive = response in the unintended direction; inactive = score below 0.9.
# Target: Androgen receptor (Homo sapiens) (UniProt P10275)
# Test: ATG_AR_TRANS: Attagene TRANS-FACTORIAL HepG2 Assay for human Androgen Receptor (AR) (AID 2282973)
# Details: HepG2 Attagene TRANS-FACTORIAL AR reporter transcription
# How it was run: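 Readout is reporter transcript abundance, quantified by fluorescent RT-PCR products separated on capillary electrophoresis. Human HepG2 liver cells carried transiently transfected NR-Gal4 chimera plus GAL4-UAS reporter constructs and were dosed for 24 h; activity scored upward versus DMSO.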
# Androgen receptor (Homo sapiens), sequence (P10275 whole entry, looked up): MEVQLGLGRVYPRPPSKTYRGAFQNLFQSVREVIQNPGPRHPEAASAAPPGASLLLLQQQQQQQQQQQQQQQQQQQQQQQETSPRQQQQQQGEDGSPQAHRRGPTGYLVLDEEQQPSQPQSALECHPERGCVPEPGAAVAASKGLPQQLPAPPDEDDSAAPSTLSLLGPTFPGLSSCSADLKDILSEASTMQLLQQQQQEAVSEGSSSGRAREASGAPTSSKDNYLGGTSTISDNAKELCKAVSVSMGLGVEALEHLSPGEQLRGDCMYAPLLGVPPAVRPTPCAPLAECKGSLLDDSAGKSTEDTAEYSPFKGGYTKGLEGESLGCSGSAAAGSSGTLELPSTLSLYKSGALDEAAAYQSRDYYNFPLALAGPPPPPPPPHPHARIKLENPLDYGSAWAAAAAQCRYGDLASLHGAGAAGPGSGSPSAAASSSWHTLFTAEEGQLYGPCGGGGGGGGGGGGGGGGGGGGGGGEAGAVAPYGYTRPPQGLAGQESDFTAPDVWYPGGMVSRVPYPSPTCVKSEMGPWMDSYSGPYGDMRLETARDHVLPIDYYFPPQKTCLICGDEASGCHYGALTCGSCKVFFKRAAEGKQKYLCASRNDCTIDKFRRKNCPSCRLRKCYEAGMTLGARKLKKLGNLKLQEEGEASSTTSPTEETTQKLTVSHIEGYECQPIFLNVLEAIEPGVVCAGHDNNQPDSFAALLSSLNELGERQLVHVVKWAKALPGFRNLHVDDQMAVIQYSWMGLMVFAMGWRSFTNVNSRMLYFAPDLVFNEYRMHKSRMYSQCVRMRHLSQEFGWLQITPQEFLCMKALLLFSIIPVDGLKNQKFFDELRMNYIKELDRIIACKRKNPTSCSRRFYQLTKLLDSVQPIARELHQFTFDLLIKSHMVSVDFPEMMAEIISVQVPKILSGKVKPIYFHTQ
SMILES,outcome,AC50
Clc1sc(Cl)c(Cl)c1Cl,inactive,
CCCCCCOC(=O)C(C)CC (stereo not given),inactive,
CC(C)=CCCC(C)O (stereo not given),inactive,
OCC1CCC(CO)CC1 (stereo not given),inactive,
CC=CC(=O)OCC(C)C,inactive,
C=C(C)C(=O)OCCOC(=O)C(=C)C,inactive,
COc1cc2c(c(OC)c1OC)-c1ccc(OC)c(=O)cc1[C@@H](NC(C)=O)CC2,inactive,
O=CN1CCOCC1,inactive,
CCO[Si](C)(C)OCC,inactive,
CC=CC(F)(F)C(F)(F)C(F)(F)F,inactive,
CCCCCCS,inactive,
O=S(=O)(c1ccc(OCc2ccccc2)cc1)c1ccccc1O,inactive,
N=C1C=CC(=C(c2ccc(N)cc2)c2ccc(N)cc2)C=C1,inactive,
CC1(C)C(=O)N(Br)C(=O)N1Br,inactive,
CC(=O)C1(C)CC2=C(CCCC2(C)C)CC1C (stereo not given),,158 µM (active)
CC(C)(CO)COC(=O)C(C)(C)CO,inactive,
CO[Si](CCCNCCN)(OC)OC,inactive,
CCC(C)(C)C1CCC(=O)CC1,inactive,
CC=C(C)C=CC=C(C)C,inactive,
CCCCCCCCCCCC[N+](C)(C)Cc1ccccc1,inactive,
C[C@H]1C[C@@H]2[C@H]([C@@H](O)C[C@@]3(C)[C@H]2CC[C@]3(O)C(=O)CO)[C@@]2(C)C=CC(=O)C=C12,inactive,
CCCCCCCCCCC,inactive,
COC(=O)c1cccc(C)c1S(=O)(=O)NC(=O)Nc1nc(OCC(F)(F)F)nc(N(C)C)n1,inactive,
O=C(Cl)C(F)(F)C(F)(F)C(F)(F)C(F)(F)C(F)(F)C(F)(F)F,inactive,
NNC(=O)OCc1ccccc1,inactive,
